Activity calls are given as the source filed them. Rule for the calls: active = hit-call score of the fitted dose curve at least 0.9, where 1 is the maximum; inactive = score below 0.9.
Columns and labels:
[1] = read-out: Cyclin D1 (CCND1), CCND1 (gene 595); assay: LTEA_HepaRG_CCND1: Life Technologies and Expression Analysis (LTEA) Assay for Cyclin D1 (CCND1) using HepaRG (AID 2283451); conditions: mRNA level, 48 h; actives raise or lower the signal;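 for AC50: TaqMan qRT-PCR transcript level normalised to ACTB GAPDH and POLR2A housekeeping genes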
Method in brief: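 Differentiated human HepaRG cells in serum-free induction medium were exposed 48 h to eight half-log concentrations up to 100 uM in 0.5% DMSO; mRNA quantified by TaqMan qRT-PCR, normalized to ACTB, GAPDH, POLR2A, fitted bidirectionally versus DMSO.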

[2] = read-out: catalase (CAT), CAT (gene 847); assay: LTEA_HepaRG_CAT: Life Technologies and Expression Analysis (LTEA) Assay for catalase (CAT) using HepaRG (AID 2283452); conditions: mRNA level, 48 h; actives raise or lower the signal;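 for AC50: TaqMan qRT-PCR signal normalized to ACTB GAPDH and POLR2A housekeeping genes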
Method in brief: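 Expression of CAT was quantified by TaqMan qRT-PCR with ACTB/GAPDH/POLR2A normalization after 48 h chemical exposure of HepaRG. Eight-point half-log series, top 100 uM, in 0.5% DMSO; gain or loss fitted against vehicle.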

[3] = read-out: flavin-containing dimethylaniline monooxygenases 3 (FMO3), FMO3 (gene 2328); assay: LTEA_HepaRG_FMO3: Life Technologies and Expression Analysis (LTEA) Assay for flavin-containing dimethylaniline monooxygenases 3 (FMO3) using HepaRG (AID 2283453); conditions: mRNA level, 48 h; actives raise or lower the signal
Method in brief: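 Eight-point concentration-response in serum-free HepaRG cultures (top 100 uM, 0.5% DMSO, 48 h). Read-out: FMO3 mRNA level normalized to three endogenous control genes, fitted bidirectionally versus vehicle.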

[4] = read-out: Cytochrome P450 (CYP1A1), CYP1A1 (gene 1543); assay: LTEA_HepaRG_CYP1A1: Life Technologies and Expression Analysis (LTEA) Assay for Cytochrome P450 (CYP1A1) using HepaRG (AID 2283454); conditions: mRNA level, 48 h; actives raise or lower the signal
Method in brief: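 Differentiated HepaRG cells in serum-free induction medium were exposed in duplicate for 48 h to eight half-log concentrations up to 100 uM in 0.5% DMSO. CYP1A1 mRNA was quantified by TaqMan qRT-PCR, normalized to ACTB, GAPDH and POLR2A.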

[5] = read-out: CFLAR gene, CFLAR (gene 8837); assay: LTEA_HepaRG_CFLAR: Life Technologies and Expression Analysis (LTEA) Assay for CFLAR gene using HepaRG (AID 2283455); conditions: mRNA level, 48 h; actives raise or lower the signal
Method in brief: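 Transcript level by qRT-PCR (normalized to ACTB, GAPDH and POLR2A) after 48 h chemical exposure of HepaRG cells, top concentration 100 uM with half-log steps, 0.5% DMSO vehicle, duplicates; fitted bidirectionally against DMSO baseline.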

[6] = read-out: Forkhead box O1 (FOXO1), FOXO1 (gene 2308); assay: LTEA_HepaRG_FOXO1: Life Technologies and Expression Analysis (LTEA) Assay for Forkhead box O1 (FOXO1) using HepaRG (AID 2283456); conditions: mRNA level, 48 h; actives raise or lower the signal
Method in brief: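 FOXO1 transcript quantified by qRT-PCR after 48 h chemical exposure (top 100 uM, half-log steps, 0.5% DMSO) of HepaRG cells, housekeeping-normalized (ACTB/GAPDH/POLR2A). Changes fitted in both directions relative to vehicle.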

[7] = CEETOX_H295R_TESTO: CeeTox H295R High-throughput Steroidogenesis Assay for Testosterone (TESTO) (AID 2283457); conditions: actives raise or lower the signal
Method in brief: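 H295R human adrenal cells in DMEM/F12 with ITS+ and Nu-Serum, exposed to chemicals for 48 h. Testosterone in medium measured by MTBE extraction, reverse-phase HPLC-MS/MS; bidirectional fit versus DMSO baseline. MTT viability checked in same wells.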

[8] = read-out: growth arrest and DNA damage 45 (GADD45A), GADD45A (gene 1647); assay: LTEA_HepaRG_GADD45A: Life Technologies and Expression Analysis (LTEA) Assay for growth arrest and DNA damage 45 (GADD45A) using HepaRG (AID 2283458); conditions: mRNA level, 48 h; actives raise or lower the signal
Method in brief: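 Eight-point concentration-response in HepaRG cells: 48 h chemical exposure, 0.5% DMSO vehicle, top dose 100 uM. Normalized qRT-PCR mRNA readout with bidirectional fitting relative to DMSO.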

[9] = read-out: Forkhead box O3 (FOXO3), FOXO3 (gene 2309); assay: LTEA_HepaRG_FOXO3: Life Technologies and Expression Analysis (LTEA) Assay for Forkhead box O3 (FOXO3) using HepaRG (AID 2283459); conditions: mRNA level, 48 h; actives raise or lower the signal
Method in brief: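 FOXO3 transcript measured by qRT-PCR (normalized to ACTB, GAPDH, POLR2A) after 48 h exposure of HepaRG cells in serum-free induction medium. Duplicates, eight half-log concentrations up to 100 uM, 0.5% DMSO; gain or loss fitted against DMSO.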

[10] = read-out: ABC Transporter (ABCB1), ABCB1 (gene 5243); assay: LTEA_HepaRG_ABCB1: Life Technologies and Expression Analysis (LTEA) Assay for ABC Transporter (ABCB1) using HepaRG (AID 2283460); conditions: mRNA level, 48 h; actives raise or lower the signal
Method in brief: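 ABCB1 transcript level measured by TaqMan qRT-PCR against three housekeeping genes after 48 h chemical exposure of differentiated HepaRG cells. Top concentration 100 uM, half-log steps, eight points, 0.5% DMSO vehicle; bidirectional fit relative to DMSO.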

Measured: AC50

CNS(=O)(=O)c1cc(C(=O)N2CCC(CCN3C4CCC3CC(n3c(C)nc5ccccc53)C4)(c3cccc(F)c3)CC2)c(Cl)cc1F (stereo not drawn)
active: [2] 15.6 µM | [3] 24.2 µM
inactive: [1] | [4] | [5] | [6] | [7] | [8] | [9] | [10]

CCOc1cccc(-n2cc(C(=O)N3CCN(c4cc(C(=O)O)c5ccccc5c4)CC3)nc2-c2ccc(C)cc2)c1
inactive: [7]

CCCCC(CC)COC(=O)c1ccc(C(=O)OCC(CC)CCCC)cc1 (stereo not drawn)
inactive: [1] | [2] | [3] | [4] | [6] | [8] | [9] | [10]

CC(C)c1cccc(C(C)C)c1N1C(=O)c2ccc(O)cc2C1=O
inactive: [2] | [8]
active: [1] 82.4 µM | [3] 84.1 µM | [4] 63.1 µM | [6] 83.9 µM | [9] 80.4 µM | [10] 23.9 µM

CN(C)c1ccc(N=NS(=O)(=O)O)cc1
inactive: [1] | [2] | [3] | [6] | [8] | [10]
active: [4] 17.9 µM | [9] 16.4 µM

CC/C(=C\C(=N/O)C(N)=O)C(C)[N+](=O)[O-] (stereo not drawn)
active: [4] 31.9 µM
inactive: [1] | [2] | [3] | [6] | [8] | [9] | [10]

CCC(C)(C)C(=O)O[C@H]1C[C@@H](C)C=C2C=C[C@H](C)[C@H](CC[C@@H]3C[C@@H](O)CC(=O)O3)[C@H]21
active: [10] 31.7 µM
inactive: [1] | [2] | [3] | [6] | [8] | [9]

CCCCCCCCCCCCc1ccccc1
inactive: [1] | [2] | [3] | [6] | [8] | [9] | [10]
active: [4] 73.7 µM

CNCc1ccc(NC(=O)c2c[nH]c3c2C(=O)CCC3)cc1
active: [4] 73.8 µM
inactive: [1] | [2] | [3] | [6] | [8] | [9] | [10]

COc1cccc(-c2ccc(/C=C\CN3CCCCCC3)cc2Cl)c1
inactive: [9] | [10]
active: [1] 72.2 µM | [2] 69.7 µM | [3] 68.8 µM | [4] 45.2 µM | [6] 70.8 µM | [8] 69 µM

NC(=O)NO
inactive: [1] | [2] | [3] | [5] | [6] | [8] | [9] | [10]

CC(C)=CCCC(C)=CC=O
active: [4] 63.9 µM
inactive: [1] | [2] | [3] | [6] | [8] | [9] | [10]

Nc1ccc(Nc2ccccc2)cc1
inactive: [1] | [2] | [6] | [8] | [9] | [10]
active: [3] 50 µM | [4] 10.9 µM

Cc1ccc(O)cc1
inactive: [1] | [2] | [3] | [5] | [6] | [7] | [8] | [9] | [10]

O=c1n(CC2CO2)c(=O)n(CC2CO2)c(=O)n1CC1CO1 (stereo not drawn)
inactive: [1] | [2] | [3] | [4] | [6] | [8] | [9] | [10]

COCCOc1cc2cc(C(=O)NC3CCN(C(C)C)CC3)n(CC(=O)Nc3ccc(Cl)cn3)c2cn1
active: [1] 45 µM | [2] 45 µM | [3] 53.3 µM | [4] 2.09 µM | [9] 11.6 µM | [10] 20.6 µM
inactive: [6] | [8]

Source: PubChem BioAssay (EPA / NIEHS)
